The list is not random: actives were taken first. Their share in the collection is about 5.7%.
NPSR antag = qHTS Assay for Antagonists of the Neuropeptide S Receptor: cAMP Signal Transduction | hit rate 1% among 220,000 | Potency, µM (series often up to 38.3 µM), for inactives: at the top dose activity change, negative = inhibition, actives largely listed as inhibitors | CHO-NPSR cells, cAMP TR-FRET, antagonist mode | Q6W5P4; also: nearly all actives have a fitted effect of over 50% in size
B2AR arrestin = qHTS assay of beta-arrestin-biased ligands of beta2-adrenergic receptor; Potency, µM (top dose mostly 46.1 µM), without a hit: top-dose activation, most hits filed as activators; hit rate 0.02% among 330,000; beta-arrestin recruitment to beta2AR, cell-based reporter; AID 492947, 2010;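 also: 0% = DMSO controls and full agonism = EC100 isoproterenol or metaproterenol; nearly all actives have a fitted effect of over 65% in size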
Target sequence (P07550 whole entry, looked up): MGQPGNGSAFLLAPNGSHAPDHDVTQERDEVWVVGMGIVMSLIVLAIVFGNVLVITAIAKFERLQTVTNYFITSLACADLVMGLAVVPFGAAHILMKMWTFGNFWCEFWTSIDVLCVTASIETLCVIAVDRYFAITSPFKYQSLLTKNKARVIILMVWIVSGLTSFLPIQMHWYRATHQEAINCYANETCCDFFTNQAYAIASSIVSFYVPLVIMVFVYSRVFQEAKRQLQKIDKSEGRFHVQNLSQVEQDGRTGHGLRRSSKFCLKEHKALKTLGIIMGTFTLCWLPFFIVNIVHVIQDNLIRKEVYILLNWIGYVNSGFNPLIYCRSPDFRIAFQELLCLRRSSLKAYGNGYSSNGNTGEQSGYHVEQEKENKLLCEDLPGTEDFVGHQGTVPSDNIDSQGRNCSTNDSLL
Gal4-VP16 FLuc = VP16 counterscreen qHTS for inhibitors of ROR gamma transcriptional activity | hit rate 3.5% among 310,000 | AID 2546, 2010 | Potency, µM (series often up to 53.6 µM), for inactives: at the top dose activity, negative = inhibition, most hits filed as inhibitors | Drosophila S2 Gal4-VP16 UAS-luciferase, luminescence, 20 h;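 also: Gal4-VP16 expression switched on by copper sulfate through the metallothionein promoter; nearly all actives have a fitted effect of over 50% in size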
RORg inh = qHTS for inhibitors of ROR gamma transcriptional activity; Nuclear receptor ROR-gamma (Mus musculus), P51450; Potency, µM (doses to about 53.6 µM), inactives show top-dose activity change, negative = inhibition, actives largely listed as inhibitors; Drosophila S2 Gal4-RORgamma UAS-luciferase reporter, 20 h; hit rate 5.4% among 310,000; also: nearly all actives have a fitted effect of over 60% in size
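Stable Schneider cell line, Gal4 DNA-binding domain fused to ROR gamma, UAS-luciferase. Cmpd 1 hr RT → CuSO4 700 uM final → 20 hr RT → luciferase reagent 10 min → luminescence.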
* = called active by the depositor; ? = inconclusive; / = no result shown; [ ] = dose if it differs, or a comment. Calls follow the shape of the dose curve; as a rule, active = well fitted curve in the direction sought with a large enough effect; inconclusive = small, poorly fitted or top-dose-only effect, or another doubt; inactive = no such curve, though single readings can be large; an effect the other way counts as inactive or inconclusive. Unless noted, % is scaled to controls: 0 for no effect and ±100 for the full control effect; potency is read from the fitted curve at half-maximal effect.

SMILES | NPSR antag | B2AR arrestin | Gal4-VP16 FLuc | RORg inh
C=CCn1cc(/C=N\NC(=O)c2cc3c(ccc4ccccc43)o2)c2ccccc21 | -9%[46.1 µM] | 0% | -22% | 5.6µM*
O=C1NN(c2ccccc2)C(=O)/C1=C/c1ccc(-c2ccc(C(=O)O)cc2)o1 | / | 0% | -9% | 22%
CC(C)Cc1nc(N2CCN(C(=O)c3ccccc3)CC2)c(C#N)c2c1CCC2 | 2µM* | 0% | 40µM* | 35µM*
CC(NC(=O)/C=C/c1ccco1)c1nc2ccccc2n1Cc1cccc(Cl)c1 (centres undefined) | -32% | ? | 11µM* | ?
Cc1cc(C)n2cc(COc3ccc4ccccc4c3)nc2n1 | 0% | 2% | -16% | -2%
CC(=O)C1(C)CC2=C(CCCC2(C)C)CC1C (centres undefined) | / | / | 8% | 29%
Cc1ccc(NC(=O)COC(=O)c2ccc(CN3CCCC3=O)cc2)c(Cl)c1 | / | 0% | / | /
CC1=C(c2ccc(NN=C(C#N)C#N)cc2)NNC(=O)C1 | / | / | ? | 22µM*
Cc1csc(CNc2ncnc3ccc(-c4ccc5c(ccn5C)c4)cc23)c1 | / | 0% | / | /
Cn1c(SCC(=O)NC2CC2)nnc1-c1cccs1 | / | ? | 18µM* | ?
COC(=O)Cc1ccc(NC(=O)c2ccc3c(c2)C(=O)N(Cc2cccnc2)C3=O)cc1 | / | -1% | ? | 15%
CCN1C(=O)[C@H]2[C@@H]3[C@H](O)[C@H](O)CC(=O)[C@H]3CC[C@H]2C1=O | / | / | 1%[10 µM] | 7%[10 µM]
CC(=O)Nc1ccn(C2CC3OCC(NC(=O)C(Cc4ccccc4)NC(=O)OC(C)(C)C)C3O2)c(=O)n1 (centres undefined) | / | / | 12% | 10%
C/C(=N\NC(=S)NC1CCCCC1)c1cccc(Br)c1 | -15%[46.1 µM] | 0% | 1µM* | 2.2µM*
O=C(O)CSCC(=O)N(Cc1ccccc1)c1nc(-c2ccccc2)c(-c2ccccc2)s1 | / | 0% | -6% | 10%
Cc1ccc(-n2cnc3cc(NCc4cccs4)ccc32)cc1 | -19%[46.1 µM] | 0% | ? | -7%
O=C(Nc1ccc(N2CCOCC2)cc1)c1cnccn1 | / | -1% | 7.9µM* | 5µM*
O=C(NNC(=S)Nc1ccc(F)cc1)c1cccc([N+](=O)[O-])c1 | -5% | 4% | -6% | -42%
Oc1ccc(/C=N/Nc2cccc3cccnc23)c(O)c1 | -1%[46.1 µM] | 0% | -9%[0.365 µM] | 2.5µM*
Cc1cc(NC(=O)C2CC(=O)N(c3cccc(Cl)c3)C2)no1 (centres undefined) | / | 0% | -9% | 13%
O=C(Nc1cccc(F)c1)/C(=C/c1ccco1)NC(=O)c1ccco1 | / | 0% | 1% | 3%
Cc1cccc(-n2nc3c(c2NC(=O)CCCl)CSC3)c1 | / | -1% | 6% | 6%
O=C(CSc1nc2ccccc2n1CCc1ccccc1)c1ccc(O)c(O)c1 | -6% | 0% | ? | 7.9µM*
Cc1ccc(-n2ccc(=O)c(-c3ccnc(SCc4cccc(Cl)c4)n3)n2)cc1 | -22%[46.1 µM] | 0% | -9% | 0.28µM*
CCCN(Cc1ccccc1)C(=S)Nc1ccc(C(C)=O)cc1 | -24% | 0% | 10µM* | 4.5µM*
SMILES | NPSR antag | B2AR arrestin | Gal4-VP16 FLuc | RORg inh
Cc1[nH]nc(-c2ccc(O)cc2O)c1-c1ccc(Cl)cc1 | ? | 0% | 22µM* | 13µM*
Cc1ccc(NC(=O)NCc2nc3ccccc3n2C)cc1 | / | -1% | 7% | -36%
CN(C)C(CNc1ncnc2sccc12)c1ccccc1 (centres undefined) | 13% | 0% | 3% | 10%
COc1cccc(/C=N/n2c(COc3ccccc3)n[nH]c2=S)c1O | / | 0% | ? | 13µM*
CCOC(=O)[C@@H]1[C@H]2COc3ccccc3[C@@H]2N2C(=O)N(c3ccc(C)cc3)C(=O)[C@@]12C | / | 0% | / | /
O=C(CC(=O)c1cc(Cl)ccc1O)c1ccccc1 | ? | 0% | 11µM* | ?
COc1ccc2[nH]c(C(=O)O)c(CCNC(=O)/C=C/c3ccc(O)c(OC)c3)c2c1 | / | 0% | -3% | -21%
O=C(COC(=O)c1ccccc1C(=O)c1ccc(Cl)c([N+](=O)[O-])c1)NC1CCCCCC1 | 10µM* | 0% | ? | 4.5µM*
O=C(Nc1nnc(-c2ccco2)o1)c1cccc(N2C(=O)CCC2=O)c1 | 13% | -1% | 4% | -33%
CCCCCCC1CC(=O)NC(=S)N1 (centres undefined) | 12% | 0% | ? | 8.9µM*
COc1cccc(C=NCCCN=Cc2cccc(OC)c2O)c1O | / | 0% | -3% | 7.9µM*
O=C(c1ccc(Cn2c(=O)[nH]c3ccccc3c2=O)cc1)N1CCN(c2ccccn2)CC1 | -2% | 0% | -2% | 8%
